About 10,000 (3%) of roughly 330,000 compounds were called active.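 The calls were made as follows: active = inhibition of at least 50% at 8 µM in the primary screen; inactive = the rest.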 The full list was thinned out, with actives kept by preference.
Each compound was assayed against Protein Mdm4 (Homo sapiens) + E3 ubiquitin-protein ligase Mdm2 (Homo sapiens) (UniProt O15151+Q00987) (assay: disruptors of Mdm2/MdmX RING complex – cell-based, luminescence, split luciferase, SaOS-2, uHTS, primary screen (AID 485346)). Details: SaOS-2 split-luciferase Mdm2/MdmX complementation, at 8 µM, stronger effect = higher value.
Chain of Protein Mdm4 (Homo sapiens) + E3 ubiquitin-protein ligase Mdm2 (Homo sapiens) (O15151 whole entry, looked up): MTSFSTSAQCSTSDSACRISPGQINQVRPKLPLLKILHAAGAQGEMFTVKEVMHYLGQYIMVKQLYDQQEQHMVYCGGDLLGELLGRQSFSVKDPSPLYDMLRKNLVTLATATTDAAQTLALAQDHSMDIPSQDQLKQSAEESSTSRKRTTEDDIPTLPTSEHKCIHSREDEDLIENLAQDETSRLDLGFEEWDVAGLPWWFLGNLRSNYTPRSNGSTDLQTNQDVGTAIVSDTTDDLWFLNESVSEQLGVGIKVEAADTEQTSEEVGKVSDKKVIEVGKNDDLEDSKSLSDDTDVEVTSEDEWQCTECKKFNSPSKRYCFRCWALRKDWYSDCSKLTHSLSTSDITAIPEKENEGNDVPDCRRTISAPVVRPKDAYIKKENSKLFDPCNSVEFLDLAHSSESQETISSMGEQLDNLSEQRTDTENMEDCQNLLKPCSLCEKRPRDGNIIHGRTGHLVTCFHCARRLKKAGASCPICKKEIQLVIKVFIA
Chain of Protein Mdm4 (Homo sapiens) + E3 ubiquitin-protein ligase Mdm2 (Homo sapiens) (Q00987 whole entry, looked up): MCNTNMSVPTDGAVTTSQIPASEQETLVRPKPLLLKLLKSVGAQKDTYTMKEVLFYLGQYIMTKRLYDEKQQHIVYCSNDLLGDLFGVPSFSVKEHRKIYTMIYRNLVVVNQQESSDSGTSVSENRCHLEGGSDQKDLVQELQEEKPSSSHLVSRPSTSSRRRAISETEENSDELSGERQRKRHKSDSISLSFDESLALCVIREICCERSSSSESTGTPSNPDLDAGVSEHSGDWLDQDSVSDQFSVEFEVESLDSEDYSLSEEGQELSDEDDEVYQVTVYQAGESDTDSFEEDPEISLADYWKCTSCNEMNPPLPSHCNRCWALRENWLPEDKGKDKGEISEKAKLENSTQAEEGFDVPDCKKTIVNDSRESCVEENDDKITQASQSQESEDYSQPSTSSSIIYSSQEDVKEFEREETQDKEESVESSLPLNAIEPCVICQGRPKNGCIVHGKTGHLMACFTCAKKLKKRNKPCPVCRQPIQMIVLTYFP

inhibition, inactive:
C=CCSc1ccc(S(=O)(=O)N2CCN(C)CC2)cn1 13.1%
COc1ccc(S(=O)(=O)Nc2ccc3c(c2)OCO3)cc1Cl 8.27%
Cc1ccc(N2C(=O)c3ccccc3C2(O)c2ncc[nH]2)cc1 (stereo not given) 11%
Cc1cccc(N2CCN(C(=O)c3cc4c(=O)[nH]c5ccccc5c4n3C)CC2)c1C 40.5%
Cc1ccc(C)c(N2CCN(S(=O)(=O)c3c(C)[nH]c(C)c3C(=O)N3CCCC3)CC2)c1 5.45%
O=c1[nH]c(/C=C/c2cccc(Br)c2)nc2ccccc12 48.2%
Cc1nnc(SC(C(=O)Nc2cc(Cl)cc(Cl)c2)c2ccccc2)[nH]c1=O (stereo not given) -11%
CC(=O)Nc1ccc(S(=O)(=O)Nc2nc3n(n2)C(c2ccccc2)CC(=O)N3)cc1 (stereo not given) 12.5%
COc1ccc(CN2CN(C3CCCC3)CSC2=S)cc1 34.2%
COc1ccccc1-c1nnc2n1N=C(c1ccc(OC(F)F)c(OCC3CC3)c1)CS2 23.3%
O=C(CN1CCC(NC(=O)C2CC2)CC1)Nc1ccccc1[N+](=O)[O-] 15.4%
Cc1cc(C)n2nc(C(=O)OCC(=O)N(C)CC(=O)Nc3ccc(F)cc3)nc2n1 -1.93%
CC(C)CCN1CCC(C)(NC(=O)c2ccccc2)C1=O (stereo not given) -21.2%
CSc1nsc(NC(=O)Nc2ccccc2)n1 -31.4%
Cc1cc(C(=O)Cn2cnc3cc([N+](=O)[O-])ccc3c2=O)c(C)n1CC1CCCO1 (stereo not given) -7.26%
O=C(NC(=O)N1CCSCC1)c1c(Cl)cccc1Cl -31.4%
CCOC(=O)N1CCN(Cc2nc3ccc([N+](=O)[O-])cc3c(=O)n2-c2cccc(OC)c2)CC1 16.7%
Cc1ccc(S(=O)(=O)NCC(=O)Nc2ccc3c(c2)OCCO3)cc1 10%
CC(=O)Nc1ccc(CN2CCN(Cc3ccc(F)c(F)c3)C(CCO)C2)cc1 (stereo not given) -4.68%
COC(=O)c1ccccc1NC(=O)C1CC(=O)N(c2ccc(OC)cc2)C1 (stereo not given) 15.5%
CCN(C(=O)COC(=O)CCOc1cccc(C)c1)c1c(N)n(Cc2ccccc2)c(=O)[nH]c1=O -15.7%
COc1cccc(CNC(=O)CN2C(=O)NC(Cc3ccccc3)(c3ccccc3)C2=O)c1 (stereo not given) -11%
Cc1cccc(C(=O)Nc2ccccc2-c2nnn(CC(=O)Nc3ccc4c(c3)OCCO4)n2)c1 15.2%
O=c1c2ccccc2nc2n1C(CSCc1cccc(C(F)(F)F)c1)CS2 (stereo not given) 0.237%
CCOc1ccc(C(C)=O)cc1COC(=O)CNC(=O)c1cccs1 26.9%
CC(=O)N1CCN(CC(=O)Nc2ccc(SC(F)F)cc2)CC1 -2.95%
Cc1ccc(S(=O)(=O)N(C)c2ccc(OCC(=O)OCc3ccc(C#N)cc3)cc2)cc1 1.14%
O=C(CN1CCOCC1)Nc1cccc([N+](=O)[O-])c1 14.4%
COc1ccc(C(=O)NC(C)Cn2nc(C)cc2C)cc1OC1CCN(C(C)=O)CC1 (stereo not given) 2.18%
COc1ccc(-c2cc(=O)oc3cc(OC(C)C(=O)NCC4CCC(C(=O)O)CC4)ccc23)cc1 (stereo not given) -48.8%
O=C1Nc2ccc([N+](=O)[O-])cc2C1=Nc1cccc(CO)c1 30.4%
Cc1c(C#N)c(NC(=O)c2ccccc2)n(Cc2ccccc2)c1C 29.1%
CCN(CC)C(=O)CC(c1ccc2c(c1)OCO2)c1c(OC)cc(OC)c2c(-c3ccccc3)cc(=O)oc12 (stereo not given) 13%
O=C(Cc1ccc(-n2c(=O)[nH]c3ccccc3c2=O)cc1)N1CCN(c2cccc(Cl)c2)CC1 -17%
COc1ccc(C2CC(c3cccs3)=NN2C(=O)CCC(=O)O)cc1OC (stereo not given) 17.5%
COC(=O)c1c(-c2ccc(C)cc2)csc1N 16.7%
CC(C)OCCCNC(=O)CN1C(=O)/C(=C/c2ccccc2F)Oc2ccccc21 13.4%
O=C(Cn1c2[n+](c3ccc(C(F)(F)F)cc31)CCCCC2)Nc1c(F)cccc1F 13%

inhibition, active:
O=C1N/C(=C/c2cccn2-c2ccccc2)C(=O)N1c1cccc(Cl)c1 53.8%
Cc1cc(C(=O)CCl)c(C)n1CC1COc2ccccc2O1 (stereo not given) 78.9%
CCCCNc1c(-c2cccc(Sc3ccc(OC)cc3)c2)nc2ccccn12 78.3%
CC(C)(C)Nc1nc(-c2ccccn2)nc2ccccc12 87.5%
CCCOc1ccccc1C1CC(=O)Nc2cc3c(cc21)OCO3 (stereo not given) 56%
Cc1ccccc1OCCOc1ccc([N+](=O)[O-])cc1/C=N/n1cnnc1 58.7%
COc1ccc(C2C(C#N)=C(N)Oc3cc(N)ccc32)cc1OC (stereo not given) 50.9%
